Hits are enriched below; roughly 19% of the tested compounds scored in any of these assays.
HT1080 IDH1KD tx: qHTS for induction of synthetic lethality in tumor cells producing 2HG: qHTS for the HT-1080-IDH1KD cell line. Potency, µM (series often up to 46.1 µM), without a hit: at the highest dose activity, negative = toxicity, hits mostly cytotoxic. AID 686971, 2013. 360,000 compounds, 2% hits. HT-1080 IDH1 knockdown viability, ATP luminescence, 48 h;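 also: potency is read from the fitted curve at half-maximal effect; 0% = DMSO wells and -100% = cell-free medium wells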
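Luminescent ATP read-out (CellTiter-Glo, 10 min at room temperature) after 48 h compound exposure at 37 °C gave viability of IDH1-knockdown HT-1080 cells. Activity was normalised to DMSO and cell-free wells, then fitted as concentration-response curves.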
TDP1 cell noCPT: qHTS for Inhibitors of human tyrosyl-DNA phosphodiesterase 1 (TDP1): qHTS in cells in absence of CPT. Potency, µM (doses to about 46.2 µM), inactives show top-dose activity change, negative = growth inhibition, usual class: inhibitors. 420,000 compounds, 15% hits. AID 686978, 2013. DT40 Tdp1-/- hTDP1 cells, no CPT, ATP luminescence, 48 h; also: potency is read from the fitted curve at half-maximal effect; nearly all actives have a fitted effect of over 55% in size
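Cells were dispensed at 400 per well, compounds added by pin tool, plates incubated ≥48 hr at 37 °C, then CellTiter-Glo added for 30 min at room temperature before luminescence reading. Line: DT40 Tdp1-/- complemented with hTDP1; camptothecin omitted.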
IL-1B inflam inh: qHTS for Inhibitors of Inflammasome Signaling: IL-1-beta AlphaLISA Primary Screen; THP-1 LPS/ATP IL-1B secretion, AlphaLISA, 16 h; stronger effect = lower value; activity change, % at 57.5 µM; 360,000 compounds, 4.7% hits; AID 743279, 2014; in the data active = activity change below about -50%; inconclusive = mostly about -30% to -49%
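THP-1 cells pretreated 1 hr with compounds (up to 57.5 uM final), then stimulated with LPS (250 ng/mL final) plus ATP (1.25 mM final); secreted IL-1B measured by AlphaLISA after 16 hr, decreased signal indicating inhibition.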
DT40 TDP1 CPT: qHTS for Inhibitors of human tyrosyl-DNA phosphodiesterase 1 (TDP1): qHTS in cells in presence of CPT. 420,000 compounds, 12% hits. chicken DT40 Tdp1-/-;hTDP1 cells + 20 nM CPT, ATP luminescence, 48 h. AID 686979, 2013. Potency, µM (highest dose often 46.2 µM), for inactives: at the highest dose activity change, negative = growth inhibition, usual class: inhibitors; also: potency is read from the fitted curve at half-maximal effect; nearly all actives have a fitted effect of over 55% in size
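Cell growth measured by CellTiter-Glo luminescence after a minimum 48 h, 37 C compound exposure with 20 nM CPT in Tdp1-knockout DT40 cells stably expressing hTDP1, seeded 400/well; qHTS titration format.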
HT1080-NT tox: qHTS for induction of synthetic lethality in tumor cells producing 2HG: qHTS for the HT-1080-NT fibrosarcoma cell line; HT-1080-NT fibrosarcoma viability, CellTiter-Glo ATP luminescence, 48 h; Potency, µM (series often up to 46.1 µM), for inactives: at the highest dose activity, negative = less viability, most hits filed as cytotoxic; 360,000 compounds, 1.6% hits;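 also: NT is the 2HG producing partner of a matched IDH1 knockdown line; potency is read from the fitted curve at half-maximal effect; 0% = DMSO-treated cells and -100% = media-only wells without cells; nearly all actives have a fitted effect of over 55% in size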
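Toxicity toward the 2HG-producing NT line was scored as %Activity, normalised to DMSO and no-cell wells, from CellTiter-Glo luminescence after 48 hours' treatment.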
ELG1 repair inh: qHTS screen for small molecules that inhibit ELG1-dependent DNA repair in human embryonic kidney (HEK293T) cells expressing luciferase-tagged ELG1; HEK293T ELG1-luciferase reporter, luminescence, 16 h; DNA damage induced by 5-fluorouridine; Potency, µM (doses to about 46.1 µM), for the others: top-dose activity change, negative = inhibition, usual class: inhibitors; 330,000 compounds, 2.3% hits; also: potency is read from the fitted curve at half-maximal effect; nearly all actives have a fitted effect of over 55% in size
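DMSO vehicle served as the neutral condition. Each well held 2,000 cells given 5-fluorouridine plus compound; after 16 hr at 37 °C/5% CO2, ONE-Glo was added and luciferase measured 30 min later.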
Numbers without * were called inactive. Unless noted, calls follow the shape of the dose curve; as a rule, active = well fitted curve in the direction sought with a large enough effect; inconclusive = small, poorly fitted or top-dose-only effect, or another doubt; inactive = no such curve, though single readings can be large; an effect the other way counts as inactive or inconclusive. Unless noted, % is scaled to controls: 0 for no effect and ±100 for the full control effect.

Screening CCC(C)NC(=O)Cn1c(=O)n(CCCC(=O)NCc2ccc(C)cc2)c(=O)c2ccccc21 (stereo unspecified) returned TDP1 cell noCPT -16% and DT40 TDP1 CPT -5%.
`Cc1nc2ccccc2c(=O)n1/N=C/c1ccccn1` gave HT1080 IDH1KD tx 6%, TDP1 cell noCPT -23%, IL-1B inflam inh -8, DT40 TDP1 CPT 1%, HT1080-NT tox 12% and ELG1 repair inh inconclusive.
Screening Nc1cccc2c1C(=O)N(C(=O)/C=C/c1cccc(Br)c1)C2=O returned HT1080 IDH1KD tx inconclusive, TDP1 cell noCPT 23µM*, IL-1B inflam inh -75*, DT40 TDP1 CPT 10µM*, HT1080-NT tox inconclusive and ELG1 repair inh 0%.
CN(Cc1cnccn1)C(=O)CC1C(=O)NCCN1Cc1c(F)cccc1Cl (stereo unspecified) was read as HT1080 IDH1KD tx 5%, TDP1 cell noCPT 27%, IL-1B inflam inh 14, DT40 TDP1 CPT -3%, HT1080-NT tox 4% and ELG1 repair inh -4%.
Screening CNC(=O)COc1ccc(NC(=O)CCn2nc(-c3ccc(C)cc3)c3ccccc3c2=O)cc1 returned TDP1 cell noCPT 21µM* and DT40 TDP1 CPT inconclusive.
COc1ccc(Cn2ccnc2SCC(=O)NCc2ccccc2)cc1 was read as TDP1 cell noCPT inconclusive and DT40 TDP1 CPT 16µM*.
For CCOc1cccc(-c2c(C(=O)N/N=C(\C)c3cccs3)nnn2-c2nonc2N)c1 the results were HT1080 IDH1KD tx -1%, TDP1 cell noCPT inconclusive, IL-1B inflam inh 36, DT40 TDP1 CPT inconclusive, HT1080-NT tox 1% and ELG1 repair inh 16µM*.
Screening CC(=O)c1sc(NC(=O)C2(F)C(F)(F)C(F)(F)C(F)(F)C(F)(F)C2(F)F)nc1C returned HT1080 IDH1KD tx 7.1µM*, TDP1 cell noCPT 5.8µM*, IL-1B inflam inh -88*, DT40 TDP1 CPT 4.1µM*, HT1080-NT tox 7.1µM* and ELG1 repair inh inconclusive.
For CCc1ccc(/C=C2/SC(=S)N(CCC(=O)Nc3ccc(C(=O)O)cc3)C2=O)cc1 the results were ELG1 repair inh -3%.
CC1(C(=O)NS(=O)(=O)c2cccs2)CCN1C(=O)CCc1ccc(Cl)cc1Cl (stereo unspecified) was read as HT1080 IDH1KD tx 23%, TDP1 cell noCPT 9%, IL-1B inflam inh 41, DT40 TDP1 CPT 12% and HT1080-NT tox -1%.
CC(C)Cn1c(N)c(C(=O)COC(=O)/C=C/c2cccs2)c(=O)n(C)c1=O was read as HT1080 IDH1KD tx -13%, TDP1 cell noCPT 16µM*, IL-1B inflam inh -4, DT40 TDP1 CPT inconclusive, HT1080-NT tox inconclusive and ELG1 repair inh 9.2µM*.
CC(C)Oc1ccc(CNC(=O)C2CCN(C(=O)c3sccc3-n3cccc3)CC2)cc1 was read as TDP1 cell noCPT inconclusive and DT40 TDP1 CPT -18%.
Screening Cn1c(=O)oc2cc(S(=O)(=O)NCc3ccncc3)ccc21 returned HT1080 IDH1KD tx -16%, TDP1 cell noCPT 8.2µM*, IL-1B inflam inh 75, DT40 TDP1 CPT 8.2µM*, HT1080-NT tox -3% and ELG1 repair inh inconclusive.
Screening CCOCCOC(=O)c1[nH]c2c(c1C)C(=O)CC(c1ccccc1)C2 (stereo unspecified) returned HT1080 IDH1KD tx 0.26µM*, TDP1 cell noCPT 0.92µM*, IL-1B inflam inh 65, DT40 TDP1 CPT 1.5µM*, HT1080-NT tox 0.15µM* and ELG1 repair inh -3%.
`CC(C)c1ccc(NS(=O)(=O)c2ccc3c(c2)oc(=O)n3C)cc1` gave HT1080 IDH1KD tx 1%, TDP1 cell noCPT inconclusive, IL-1B inflam inh 16, DT40 TDP1 CPT 18µM*, HT1080-NT tox -4% and ELG1 repair inh -19%.
O=C(c1cc(-c2ccncc2)nc2ccccc12)N1CCCC(C(F)(F)F)C1 (stereo unspecified) was read as HT1080 IDH1KD tx 0%, TDP1 cell noCPT 18µM*, IL-1B inflam inh 17, DT40 TDP1 CPT inconclusive and HT1080-NT tox -7%.
O=C(Nc1ccccc1)C1CCCN1S(=O)(=O)c1ccc(Br)cc1 (stereo unspecified) was read as HT1080 IDH1KD tx 0%, TDP1 cell noCPT 8%, IL-1B inflam inh -16, DT40 TDP1 CPT inconclusive, HT1080-NT tox -1% and ELG1 repair inh 2%.
For O=C(CC1(O)C(=O)N(Cc2cccc3ccccc23)c2ccccc21)c1cccnc1 (stereo unspecified) the results were HT1080 IDH1KD tx 10µM*, TDP1 cell noCPT 0.82µM*, IL-1B inflam inh 30, DT40 TDP1 CPT 0.92µM*, HT1080-NT tox inconclusive and ELG1 repair inh -27%.
CC(=O)c1cc(C(=O)NC2CCCc3c2cnn3-c2cc(C)cc(C)c2)[nH]n1 (stereo unspecified) was read as HT1080 IDH1KD tx -2%, TDP1 cell noCPT -23%, IL-1B inflam inh 25, DT40 TDP1 CPT -29%, HT1080-NT tox 5% and ELG1 repair inh inconclusive.
For CCN1CCN(C(=O)c2ccc3c(c2)N(Cc2ccc(C)cc2)CCS3)CC1 the results were HT1080 IDH1KD tx -1%, TDP1 cell noCPT 23µM*, IL-1B inflam inh -15, DT40 TDP1 CPT 21µM*, HT1080-NT tox -15% and ELG1 repair inh -15%.
O=C(Nc1cccc(Cl)c1Cl)c1csc([C@@H]2O[C@H](CO)[C@@H](O)[C@H]2O)n1 was read as HT1080 IDH1KD tx 27%, TDP1 cell noCPT inconclusive, IL-1B inflam inh 25, DT40 TDP1 CPT 23µM* and HT1080-NT tox 19%.
`CCOC(=O)/C(C#N)=C/c1c(N2CCCCCC2)nc2ccccn2c1=O` gave HT1080 IDH1KD tx -2%, TDP1 cell noCPT 21µM*, IL-1B inflam inh 4, DT40 TDP1 CPT inconclusive, HT1080-NT tox 0% and ELG1 repair inh -8%.
For O=[N+]([O-])c1ccc(CN2[C@H](COCc3ccccc3)[C@@H](N3CCCC3)CS2(=O)=O)cc1 the results were HT1080 IDH1KD tx -1%, TDP1 cell noCPT inconclusive, IL-1B inflam inh inconclusive, DT40 TDP1 CPT -17% and HT1080-NT tox 1%.

Screens (PubChem)
